According to article PMC7862700, “An all-to-all approach to the identification of sequence-specific readers for epigenetic DNA modifications on cytosine”:

Columns and labels:
Experiment in all cases: DAPPL (digital affinity profiling via proximity ligation, sequencing); 10 mM Tris-HCl pH 7.5, 50 mM NaCl, 1 mM DTT, 4% glycerol, room temperature, 30 min; GST-TFs on glutathione beads, 16-mer random dsDNA library, 0.1% formaldehyde crosslink after washing; high values mean tight binding
FEV = biological target: T1, FEV (Homo sapiens, UniProt Q99581 1-238); settings: protein: recombinant; tags: N-terminal GST; dsDNA, one strand shown
T1 sequence: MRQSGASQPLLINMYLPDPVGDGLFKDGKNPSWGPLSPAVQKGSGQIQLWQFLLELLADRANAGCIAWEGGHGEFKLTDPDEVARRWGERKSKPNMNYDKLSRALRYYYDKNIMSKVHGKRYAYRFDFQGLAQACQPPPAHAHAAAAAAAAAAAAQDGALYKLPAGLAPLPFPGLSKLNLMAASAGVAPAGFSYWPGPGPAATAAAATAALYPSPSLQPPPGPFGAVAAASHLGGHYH
Outline: (§1)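 Yeast served to express human transcription factors as GST fusions, which were then captured on glutathione beads and labelled with DNA barcodes. Pooled with a tag-only sample, they were incubated with 200 nmole of a 16-mer random double-stranded DNA library for 30 min at room temperature in Tris/NaCl/DTT/glycerol buffer, washed, crosslinked with 0.1% formaldehyde, ligated by proximity, amplified by PCR and sequenced. Dividing each hexamer's read frequency for a factor by its frequency for the tag-only sample gives the binding signal.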

ETV5 = ETV5 (Homo sapiens, UniProt P41161 1-510); settings: protein: recombinant; tags: N-terminal GST; dsDNA, one strand shown
Chain of ETV5 (P41161 whole entry): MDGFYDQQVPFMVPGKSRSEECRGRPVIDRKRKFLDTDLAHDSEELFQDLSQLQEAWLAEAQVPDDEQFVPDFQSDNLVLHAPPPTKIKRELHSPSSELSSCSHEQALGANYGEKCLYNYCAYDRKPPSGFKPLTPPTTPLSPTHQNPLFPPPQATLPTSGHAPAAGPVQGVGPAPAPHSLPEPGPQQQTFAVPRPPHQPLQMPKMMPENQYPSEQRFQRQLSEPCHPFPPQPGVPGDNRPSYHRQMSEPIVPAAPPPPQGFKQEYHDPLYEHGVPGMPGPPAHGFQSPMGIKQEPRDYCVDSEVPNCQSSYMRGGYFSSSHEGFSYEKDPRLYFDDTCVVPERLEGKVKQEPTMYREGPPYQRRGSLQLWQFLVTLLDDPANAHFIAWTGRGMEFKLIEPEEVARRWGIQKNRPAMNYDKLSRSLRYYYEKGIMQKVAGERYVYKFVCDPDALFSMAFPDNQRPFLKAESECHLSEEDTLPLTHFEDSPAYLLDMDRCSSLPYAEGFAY
Outline: as §1

HSF1 = HSF1 (Homo sapiens, UniProt Q00613 1-529); settings: protein: recombinant; tags: N-terminal GST; chain copies: 3; dsDNA, one strand shown
Chain of HSF1 (Q00613 whole entry): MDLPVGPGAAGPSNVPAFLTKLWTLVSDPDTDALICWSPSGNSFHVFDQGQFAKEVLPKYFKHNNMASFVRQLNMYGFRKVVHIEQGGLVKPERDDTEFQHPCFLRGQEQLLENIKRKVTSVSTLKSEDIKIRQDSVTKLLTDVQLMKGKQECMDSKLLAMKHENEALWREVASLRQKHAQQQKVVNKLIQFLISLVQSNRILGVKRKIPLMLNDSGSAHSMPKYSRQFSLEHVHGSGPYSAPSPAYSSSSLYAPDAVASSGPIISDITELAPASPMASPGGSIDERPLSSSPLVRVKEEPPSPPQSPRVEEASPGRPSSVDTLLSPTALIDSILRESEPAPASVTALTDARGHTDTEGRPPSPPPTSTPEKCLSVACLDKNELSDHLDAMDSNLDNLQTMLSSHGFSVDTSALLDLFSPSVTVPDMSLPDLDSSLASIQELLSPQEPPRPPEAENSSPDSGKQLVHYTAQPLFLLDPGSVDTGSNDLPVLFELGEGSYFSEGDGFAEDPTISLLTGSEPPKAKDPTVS
Outline: as §1

SPIC = biological target: T2, SPIC (Homo sapiens, UniProt Q8N5J4 1-248); settings: protein: recombinant; tags: N-terminal GST; dsDNA, one strand shown
T2 sequence: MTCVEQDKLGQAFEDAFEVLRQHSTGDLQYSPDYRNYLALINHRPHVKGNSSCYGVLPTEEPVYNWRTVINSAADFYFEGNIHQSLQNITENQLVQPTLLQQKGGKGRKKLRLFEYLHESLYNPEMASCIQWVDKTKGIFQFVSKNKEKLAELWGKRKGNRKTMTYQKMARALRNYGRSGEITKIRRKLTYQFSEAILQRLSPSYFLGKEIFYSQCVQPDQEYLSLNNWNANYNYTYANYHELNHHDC
Outline: as §1

ELF4 = ELF4 (Homo sapiens, UniProt Q99607 1-663); settings: protein: recombinant; tags: N-terminal GST; dsDNA, one strand shown
Chain of ELF4 (Q99607 whole entry): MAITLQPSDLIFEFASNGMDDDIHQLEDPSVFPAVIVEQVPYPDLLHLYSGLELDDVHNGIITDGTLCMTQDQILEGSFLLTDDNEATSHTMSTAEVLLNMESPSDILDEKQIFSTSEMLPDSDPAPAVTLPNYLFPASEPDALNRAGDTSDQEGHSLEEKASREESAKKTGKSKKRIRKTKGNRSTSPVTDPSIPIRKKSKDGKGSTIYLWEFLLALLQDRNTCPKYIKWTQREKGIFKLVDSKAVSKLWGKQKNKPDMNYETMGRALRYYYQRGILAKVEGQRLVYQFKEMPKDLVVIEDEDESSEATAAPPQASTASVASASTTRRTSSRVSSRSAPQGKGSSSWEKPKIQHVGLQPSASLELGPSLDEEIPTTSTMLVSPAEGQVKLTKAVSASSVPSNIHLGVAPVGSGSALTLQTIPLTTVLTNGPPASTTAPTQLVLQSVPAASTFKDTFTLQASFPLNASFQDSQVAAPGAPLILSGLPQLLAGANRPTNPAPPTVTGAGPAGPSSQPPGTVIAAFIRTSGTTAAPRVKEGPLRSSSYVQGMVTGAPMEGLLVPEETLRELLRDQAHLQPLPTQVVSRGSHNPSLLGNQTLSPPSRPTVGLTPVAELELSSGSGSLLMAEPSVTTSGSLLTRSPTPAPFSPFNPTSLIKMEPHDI
Outline: as §1

ELK4 = biological target: T3, ELK4 (Homo sapiens, UniProt P28324-2 1-405); settings: protein: recombinant; tags: N-terminal GST; dsDNA, one strand shown
T3 sequence: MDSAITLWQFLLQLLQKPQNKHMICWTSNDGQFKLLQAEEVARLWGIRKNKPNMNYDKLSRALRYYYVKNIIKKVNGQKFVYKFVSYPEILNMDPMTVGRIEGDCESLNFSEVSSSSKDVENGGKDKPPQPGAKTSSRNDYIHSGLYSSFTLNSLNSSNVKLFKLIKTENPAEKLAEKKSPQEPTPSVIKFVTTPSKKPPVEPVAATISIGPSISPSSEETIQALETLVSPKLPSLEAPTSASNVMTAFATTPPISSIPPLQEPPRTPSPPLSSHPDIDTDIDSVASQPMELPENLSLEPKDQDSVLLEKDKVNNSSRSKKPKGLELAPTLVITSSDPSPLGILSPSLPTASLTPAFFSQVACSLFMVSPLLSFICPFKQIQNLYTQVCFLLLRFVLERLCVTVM
Outline: as §1

ETV2 = biological target: T4, ETV2 (Homo sapiens, UniProt O00321 1-342); settings: protein: recombinant; tags: N-terminal GST; dsDNA, one strand shown
T4 sequence: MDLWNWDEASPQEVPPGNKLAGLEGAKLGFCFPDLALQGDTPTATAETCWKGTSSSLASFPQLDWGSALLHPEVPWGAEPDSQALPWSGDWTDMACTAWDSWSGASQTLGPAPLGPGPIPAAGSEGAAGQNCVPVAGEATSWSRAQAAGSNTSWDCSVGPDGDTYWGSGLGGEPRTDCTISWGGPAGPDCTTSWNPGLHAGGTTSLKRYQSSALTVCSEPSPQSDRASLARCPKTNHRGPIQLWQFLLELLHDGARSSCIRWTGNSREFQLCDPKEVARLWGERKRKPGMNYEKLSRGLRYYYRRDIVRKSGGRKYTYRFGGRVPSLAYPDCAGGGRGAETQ
Outline: as §1

ELF3 = biological target: T5, ELF3 (Homo sapiens, UniProt P78545 1-371); settings: protein: recombinant; tags: N-terminal GST; dsDNA, one strand shown
T5 sequence: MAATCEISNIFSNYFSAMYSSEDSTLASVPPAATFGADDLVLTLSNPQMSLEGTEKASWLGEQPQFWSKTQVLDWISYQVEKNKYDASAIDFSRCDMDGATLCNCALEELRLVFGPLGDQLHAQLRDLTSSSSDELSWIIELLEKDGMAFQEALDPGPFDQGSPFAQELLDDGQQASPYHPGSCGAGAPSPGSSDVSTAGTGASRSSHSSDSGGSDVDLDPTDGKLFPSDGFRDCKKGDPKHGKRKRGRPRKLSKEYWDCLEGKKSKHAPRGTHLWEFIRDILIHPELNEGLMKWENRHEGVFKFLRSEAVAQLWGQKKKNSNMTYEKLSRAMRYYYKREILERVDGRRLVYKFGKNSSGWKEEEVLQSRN
Outline: as §1

CRX = CRX (Homo sapiens, UniProt O43186 1-299); settings: protein: recombinant; tags: N-terminal GST; dsDNA, one strand shown
Chain of CRX (O43186 whole entry): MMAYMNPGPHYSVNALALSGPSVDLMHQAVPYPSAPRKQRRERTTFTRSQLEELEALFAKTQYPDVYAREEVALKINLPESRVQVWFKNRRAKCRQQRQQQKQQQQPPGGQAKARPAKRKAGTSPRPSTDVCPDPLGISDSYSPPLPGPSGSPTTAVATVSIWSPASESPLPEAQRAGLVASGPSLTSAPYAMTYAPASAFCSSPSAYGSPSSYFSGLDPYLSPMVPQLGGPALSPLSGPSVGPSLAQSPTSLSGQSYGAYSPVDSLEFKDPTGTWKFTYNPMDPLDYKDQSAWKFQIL
Outline: as §1

ETV1 = ETV1 (Homo sapiens, UniProt P50549 1-477); settings: protein: recombinant; tags: N-terminal GST; dsDNA, one strand shown
Chain of ETV1 (P50549 whole entry): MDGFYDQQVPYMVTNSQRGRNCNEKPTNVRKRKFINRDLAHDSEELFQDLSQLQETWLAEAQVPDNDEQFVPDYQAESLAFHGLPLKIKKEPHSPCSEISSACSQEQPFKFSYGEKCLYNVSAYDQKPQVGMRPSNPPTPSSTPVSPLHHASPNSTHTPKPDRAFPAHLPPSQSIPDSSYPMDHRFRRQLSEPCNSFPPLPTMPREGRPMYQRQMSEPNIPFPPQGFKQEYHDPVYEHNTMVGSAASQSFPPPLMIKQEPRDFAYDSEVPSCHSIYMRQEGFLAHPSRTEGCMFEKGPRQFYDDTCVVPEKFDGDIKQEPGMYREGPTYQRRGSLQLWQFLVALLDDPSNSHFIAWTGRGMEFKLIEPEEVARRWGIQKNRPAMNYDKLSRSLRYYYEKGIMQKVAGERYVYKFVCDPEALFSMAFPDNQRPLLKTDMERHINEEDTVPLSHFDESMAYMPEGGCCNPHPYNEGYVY
Outline: as §1

ERF = biological target: T6, ERF (Homo sapiens, UniProt P50548 1-548); settings: protein: recombinant; tags: N-terminal GST; dsDNA, one strand shown
T6 sequence: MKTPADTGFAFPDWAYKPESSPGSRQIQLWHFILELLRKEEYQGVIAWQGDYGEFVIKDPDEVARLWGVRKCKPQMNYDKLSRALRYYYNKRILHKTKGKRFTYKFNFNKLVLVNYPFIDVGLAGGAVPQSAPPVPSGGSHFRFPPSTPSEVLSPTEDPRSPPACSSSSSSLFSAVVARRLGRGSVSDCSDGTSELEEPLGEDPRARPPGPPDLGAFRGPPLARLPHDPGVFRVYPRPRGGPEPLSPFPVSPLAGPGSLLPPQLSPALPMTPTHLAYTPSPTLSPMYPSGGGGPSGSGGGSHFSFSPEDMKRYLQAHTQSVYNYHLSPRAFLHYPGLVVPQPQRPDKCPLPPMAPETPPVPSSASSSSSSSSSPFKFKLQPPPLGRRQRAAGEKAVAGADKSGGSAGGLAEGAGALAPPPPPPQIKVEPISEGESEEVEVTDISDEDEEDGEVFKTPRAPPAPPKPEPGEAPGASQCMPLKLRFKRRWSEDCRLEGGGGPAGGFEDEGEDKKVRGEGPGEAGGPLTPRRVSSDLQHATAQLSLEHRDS
Outline: as §1

ETV3L = biological target: T7, ETV3L (Homo sapiens, UniProt Q6ZN32 1-361); settings: protein: recombinant; tags: N-terminal GST; dsDNA, one strand shown
T7 sequence: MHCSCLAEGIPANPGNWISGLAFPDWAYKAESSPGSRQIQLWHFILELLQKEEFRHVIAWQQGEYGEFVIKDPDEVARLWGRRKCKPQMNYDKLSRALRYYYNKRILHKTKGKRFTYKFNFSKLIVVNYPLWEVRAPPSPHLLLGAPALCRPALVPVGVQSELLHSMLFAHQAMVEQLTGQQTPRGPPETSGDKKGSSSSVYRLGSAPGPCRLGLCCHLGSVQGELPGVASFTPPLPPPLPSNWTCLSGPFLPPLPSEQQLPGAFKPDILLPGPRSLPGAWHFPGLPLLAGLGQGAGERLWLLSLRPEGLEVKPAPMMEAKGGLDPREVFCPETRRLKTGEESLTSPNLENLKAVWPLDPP
Outline: as §1

ETS2 = biological target: T8, ETS2 (Homo sapiens, UniProt P15036 1-469); settings: protein: recombinant; tags: N-terminal GST; dsDNA, one strand shown
T8 sequence: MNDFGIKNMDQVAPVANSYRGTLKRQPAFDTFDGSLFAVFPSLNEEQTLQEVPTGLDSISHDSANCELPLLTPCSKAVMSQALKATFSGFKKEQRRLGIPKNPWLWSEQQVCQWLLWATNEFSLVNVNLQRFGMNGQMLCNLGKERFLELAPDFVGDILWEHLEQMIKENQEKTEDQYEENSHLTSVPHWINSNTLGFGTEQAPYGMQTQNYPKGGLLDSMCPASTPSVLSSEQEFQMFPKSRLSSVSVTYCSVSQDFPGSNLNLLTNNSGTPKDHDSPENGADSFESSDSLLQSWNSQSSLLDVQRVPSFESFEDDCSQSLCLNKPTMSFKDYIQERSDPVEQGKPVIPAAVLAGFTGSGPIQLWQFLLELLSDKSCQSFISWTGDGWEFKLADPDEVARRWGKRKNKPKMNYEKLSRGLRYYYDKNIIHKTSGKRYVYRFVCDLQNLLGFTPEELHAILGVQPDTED
Outline: as §1

SPDEF = biological target: T9, SPDEF (Homo sapiens, UniProt O95238 1-335); settings: protein: recombinant; tags: N-terminal GST; dsDNA, one strand shown
T9 sequence: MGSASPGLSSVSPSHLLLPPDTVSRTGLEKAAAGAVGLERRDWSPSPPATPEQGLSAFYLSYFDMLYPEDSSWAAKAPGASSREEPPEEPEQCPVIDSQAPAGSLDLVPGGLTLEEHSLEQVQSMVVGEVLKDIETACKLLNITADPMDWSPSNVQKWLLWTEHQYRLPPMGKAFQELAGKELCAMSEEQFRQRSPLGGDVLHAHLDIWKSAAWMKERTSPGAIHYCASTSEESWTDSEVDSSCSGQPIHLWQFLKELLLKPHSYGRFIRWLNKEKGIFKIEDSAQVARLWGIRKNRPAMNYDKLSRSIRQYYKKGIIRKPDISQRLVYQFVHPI
Outline: as §1

ETV7 = biological target: T10, ETV7 (Homo sapiens, UniProt Q9Y603 1-341); settings: protein: recombinant; tags: N-terminal GST; dsDNA, one strand shown
T10 sequence: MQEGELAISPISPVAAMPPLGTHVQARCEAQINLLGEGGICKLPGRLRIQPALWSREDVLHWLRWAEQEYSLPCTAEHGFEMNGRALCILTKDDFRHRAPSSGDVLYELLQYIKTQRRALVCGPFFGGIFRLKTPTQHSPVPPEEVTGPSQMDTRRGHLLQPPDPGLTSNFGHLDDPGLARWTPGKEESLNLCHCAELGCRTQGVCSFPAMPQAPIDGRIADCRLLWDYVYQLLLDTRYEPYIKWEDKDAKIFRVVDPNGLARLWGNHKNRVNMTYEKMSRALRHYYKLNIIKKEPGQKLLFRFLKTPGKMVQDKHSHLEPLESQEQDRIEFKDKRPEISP
Outline: as §1

ELF5 = biological target: T11, ELF5 (Homo sapiens, UniProt Q9UKW6-2 1-255); settings: protein: recombinant; tags: N-terminal GST; dsDNA, one strand shown
T11 sequence: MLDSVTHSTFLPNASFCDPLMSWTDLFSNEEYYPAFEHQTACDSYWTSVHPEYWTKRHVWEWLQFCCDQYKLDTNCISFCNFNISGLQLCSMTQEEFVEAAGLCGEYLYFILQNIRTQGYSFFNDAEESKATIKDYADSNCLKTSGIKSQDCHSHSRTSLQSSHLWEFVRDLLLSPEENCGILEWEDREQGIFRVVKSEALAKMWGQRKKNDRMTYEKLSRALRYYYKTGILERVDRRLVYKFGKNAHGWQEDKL
Outline: as §1

ETV3 = biological target: T12, ETV3 (Homo sapiens, UniProt P41162-2 1-143); settings: protein: recombinant; tags: N-terminal GST; dsDNA, one strand shown
T12 sequence: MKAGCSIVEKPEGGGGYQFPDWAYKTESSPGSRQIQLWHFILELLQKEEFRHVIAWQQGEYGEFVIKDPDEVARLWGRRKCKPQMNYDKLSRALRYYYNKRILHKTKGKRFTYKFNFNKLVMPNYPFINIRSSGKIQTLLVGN
Outline: as §1

ETV6 = ETV6 (Homo sapiens, UniProt P41212 1-452); settings: protein: recombinant; tags: N-terminal GST; dsDNA, one strand shown
Chain of ETV6 (P41212 whole entry): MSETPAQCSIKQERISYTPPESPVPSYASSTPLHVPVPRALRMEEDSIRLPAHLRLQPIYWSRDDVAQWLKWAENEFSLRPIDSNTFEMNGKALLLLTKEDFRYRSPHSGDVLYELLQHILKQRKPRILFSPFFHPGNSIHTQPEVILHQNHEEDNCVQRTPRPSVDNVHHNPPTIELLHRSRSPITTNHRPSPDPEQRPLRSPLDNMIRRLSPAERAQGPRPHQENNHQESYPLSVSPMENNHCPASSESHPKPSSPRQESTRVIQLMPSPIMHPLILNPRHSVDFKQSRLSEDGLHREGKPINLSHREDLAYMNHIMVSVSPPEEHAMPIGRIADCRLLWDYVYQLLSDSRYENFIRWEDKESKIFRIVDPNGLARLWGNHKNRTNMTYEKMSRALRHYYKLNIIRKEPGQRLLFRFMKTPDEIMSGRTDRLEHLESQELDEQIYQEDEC
Outline: as §1

CCTCAT
binding signal (FEV): 1.26 fold enrichment (6-mer frequency, TF over GST control) | binding signal (ETV5): 1.31 fold enrichment (6-mer frequency, TF over GST control) | binding signal (HSF1): 1.08 fold enrichment (6-mer frequency, TF over GST control) | binding signal (SPIC): 1.45 fold enrichment (6-mer frequency, TF over GST control) | binding signal (ELF4): 1.39 fold enrichment (6-mer frequency, TF over GST control) | binding signal (ELK4): 1.3 fold enrichment (6-mer frequency, TF over GST control) | binding signal (ETV2): 1.1 fold enrichment (6-mer frequency, TF over GST control) | binding signal (ELF3): 1.27 fold enrichment (6-mer frequency, TF over GST control) | binding signal (CRX): 1.1 fold enrichment (6-mer frequency, TF over GST control) | binding signal (ETV1): 1.37 fold enrichment (6-mer frequency, TF over GST control) | binding signal (ERF): 1.32 fold enrichment (6-mer frequency, TF over GST control) | binding signal (ETV3L): 1.37 fold enrichment (6-mer frequency, TF over GST control) | binding signal (ETS2): 1.29 fold enrichment (6-mer frequency, TF over GST control) | binding signal (SPDEF): 1.31 fold enrichment (6-mer frequency, TF over GST control) | binding signal (ETV7): 1.25 fold enrichment (6-mer frequency, TF over GST control) | binding signal (ELF5): 1.58 fold enrichment (6-mer frequency, TF over GST control) | binding signal (ETV3): 1.32 fold enrichment (6-mer frequency, TF over GST control) | binding signal (ETV6): 1.39 fold enrichment (6-mer frequency, TF over GST control)
